Most compounds without a hit are left out; they make up all but 0.95% or so of the library.
TexasRed autofl: compounds fluorescent in Texas Red spectral region. Compound fluorescence, Texas Red channel, 547/618 nm; stronger effect = higher value. max dye-equivalent concentration, M. 0.06% of 59,000 active. AID 587; in the data active = max dye-equivalent concentration above about 10 nM; inconclusive = between about 1.1 nM and that limit
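Texas Red-region profiling: compounds in 100 mM Tris pH 8.0 were read at 547/618 nm after 15 min at room temperature. Intensities were normalized against a six-point Texas Red standard series to give dye-equivalent concentration.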
Resorufin autofl: compound fluoresces in the resorufin spectral region; 0.04% of 59,000 active; Compound fluorescence, resorufin region 547/598 nm, buffer; stronger effect = higher value; max dye-equivalent concentration, M
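Read-out: intrinsic compound fluorescence at ex 547/em 598 nm after 15 min at RT in pH 8.0 Tris (100 mM). Values expressed as resorufin-equivalent concentration from per-plate standard series.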
Rhodamine autofl: compound fluoresces in the rhodamine spectral region; Rhodamine-region fluorescence, 547/598 nm, Tris buffer; stronger effect = higher value; max dye-equivalent concentration, M; AID 594; 0.05% of 59,000 active; in the data active = max dye-equivalent concentration above about 11 nM; inconclusive = between about 1.1 nM and that limit
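qHTS spectral profiling of compounds without any target or enzyme present, in pH 8.0 Tris buffer; plates were read after a 15-minute room-temperature incubation using the rhodamine-region filter set.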
A647 autofl: compound fluoresces in the A647 spectral region; Compound fluorescence, A647 channel (570/671 nm), Tris buffer; max dye-equivalent concentration, M; 59,000 tested, under 10 active; AID 592;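 also: values scaled relative to a standard on each plate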
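Spectral profiling of library compounds in pH 8.0 Tris: 15 min room-temperature incubation, single ex/em pair (570/671 nm), response normalized to Alexa 647 equivalents.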
Fluorescein fluor: fluorescein region autofluorescence. 0.91% of 59,000 active. Compound autofluorescence, 480/540 nm, fluorescein-equivalent; stronger effect = higher value. max fluorescein-equivalent concentration, M. AID 593; in the data active = max fluorescein-equivalent concentration above about 10 nM; inconclusive = between about 1.1 nM and that limit
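Fluorescein stocks ranging 3 mM down to 300 nM, plus DMSO blanks, were pinned alongside compounds to build a per-plate standard curve. Buffer: 100 mM Tris, pH 8.0. Incubation 15 min, room temperature; filters 480/540 nm.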
A488 autofl: compound autofluorescence in A488 spectral region; compound autofluorescence, A488 spectral region, dye equivalency; Compound Type: qHTS ECL - MLSMR; max dye equivalency, M; 0.1% of 59,000 active; AID 591
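Compounds pin-transferred into 100 mM Tris buffer, pH 8.0, incubated 15 min at room temperature, then imaged with 480 nm excitation/540 nm emission filters. Fluorescence converted to Alexa 488 dye-equivalent concentration via an on-plate six-point A488 standard curve.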
The depositor's hits bear a star; i = inactive; u = inconclusive; ! = a repeat was not active. Unless noted, no rule for the calls is given here.

SMILES	TexasRed autofl	Resorufin autofl	Rhodamine autofl	A647 autofl	Fluorescein fluor	A488 autofl
N#CC(C(=O)NC1CCCCC1)c1nc2ccccc2nc1N1CCN(c2ccc(F)cc2)CC1 (stereo unspecified)	i	i	i	3e-09	3.5e-07M*	2e-08M*
COc1ccccc1NC(=O)c1cc2ccccc2o/c1=N\O	i	i	i	4.4e-08	u	i
CN(C)c1ccc(N/C=C/C(=O)c2ccccc2)cc1	i	i	i	1.2e-08	1.4e-08M*	i
Cc1ccc2[nH]c3c(c2c1)CN(C(=O)CN1CCN(c2ccccn2)CC1)CC3	i	i	i	3.9e-08	1.8e-08M*	i
CN1CC=C2C(C#N)=C(N)C(C#N)(C#N)[C@H](c3cccc(Cl)c3)C2C1 (stereo partly specified)	u	i	i	4.8e-09	4.1e-08M*	u
N=c1c(C(=O)NCc2ccc3c(c2)OCO3)cc2c(=O)n3ccccc3nc2n1Cc1cccnc1	i	i	i	4.4e-08	u	i
Nc1n[nH]c2ccccc12	2.9e-08M*	1.1e-08M*	1.5e-08M*	4.4e-08	u	i
NS(=O)(=O)c1cc2c(cc1Cl)N[C@@H](CC1CCCC1)NS2(=O)=O	i	i	i	1e-09	i	i
Cn1ccnc1SCC(=O)c1cc2ccccc2o1	i	i	i	1e-09	i	i
CN(C)C=Nc1c(Br)cc(Br)c2nonc12	u	u	u	2.3e-08	3.9e-08M*	u
O=C(c1[nH]o[n+](=O)c1C(=O)c1csc2ccccc12)c1csc2ccccc12	i	i	i	1e-09	i	i
COc1ccc(CNC(=O)c2cc3c(=O)n4ccccc4nc3n(Cc3ccco3)c2=N)cc1	i	i	i	3.7e-08	1.9e-08M*	i
Cn1ccnc1Sc1nc2ccccc2nc1NS(=O)(=O)c1ccccc1	i	i	i	1e-09	1.1e-08M*	i
CCOC(=O)c1oc2cc(O)ccc2c(=O)c1-c1csc(C)n1	i	i	i	1.7e-08	u	i
CCCOc1cc(N)ccc1C(=O)OCCN(CC)CC	i	i	i	2.5e-08	u	i
CCN1C(=O)c2cccc3c(NC(=O)C4CCCCC4)ccc1c23	i	i	i	1.7e-09	u	i
CC(=O)Nc1ccc(N=Cc2nc(-c3ccc(C)cc3)oc2O)cc1	i	i	i	1e-09	1.6e-08M*	i
N#Cc1cccc(-c2nc3cnc(Nc4ccccc4)nc3n(C[C@H]3CCCO3)c2=O)c1	i	i	i	1.8e-09	1.3e-08M*	i
CN(C)C=Nc1nonc1-c1ncn[nH]1	i	i	i	2.7e-08	i	i
COc1cc(C(=O)O[C@@H]2CC(C)=CC[C@@]3(C)CC[C@](O)(C(C)C)[C@H]23)ccc1O	i	i	i	1e-09	i	i
O=c1c(-c2ccccc2)[n+]([O-])c2ccccc2n1O	i	i	i	1e-09	1.7e-08M*	i
CN[C@H]1[C@H](O)[C@@H](O[C@@H]2[C@H](O)[C@@H](O[C@H]3OC(CN)=CC[C@H]3N)[C@@H](N)C[C@H]2N)OC[C@@]1(C)O	i	i	i	1e-09	u	i
Cc1cc(N2CCOCC2)n2nc(-c3cccc(F)c3)cc2n1	i	i	i	2.7e-09	1.1e-08M*	i
O=C(O)C[n+]1ccccc1	i	i	i	1.8e-09	i	i
COc1cccc(Cn2c(=O)c(-c3cccc(C#N)c3)nc3cnc(Nc4ccccc4)nc32)c1	i	i	i	3.1e-08	1.3e-08M*	i
SMILES	TexasRed autofl	Resorufin autofl	Rhodamine autofl	A647 autofl	Fluorescein fluor	A488 autofl
CCOn1c(=O)c(-c2cc3ccccc3o2)[n+]([O-])c2ccccc21	i	i	i	1.4e-08	1.3e-07M*	u
COc1ccc(-c2c3c(=O)n(C)c(=O)n(C)c3c3nnc4ccccc4n23)cc1	i	i	i	1e-09	1.4e-08M*	i
Cc1cc(=O)oc2c(CN3CCC(C)CC3)c(O)c(Cl)cc12	i	i	u	1e-09	1.1e-08M*	i
CCOC(=O)N1CC=C2C(C#N)=C(N)C(C#N)(C#N)[C@H](c3ccc(OC(C)C)c(OCC)c3)[C@H]2C1	i	i	i	1e-09	i	i
CCN(CC)c1ccc2c(c1)oc(=O)c1c(Cl)cc(=O)oc12	i	i	i	3.8e-08	4.8e-07M*	2.5e-08M*
COC(=O)C1=C(C)NC(C)=C(C(=O)OCCN(C)Cc2ccccc2)[C@@H]1c1cccc([N+](=O)[O-])c1	i	i	i	2.6e-08	u	i
O=[n+]1c2c(n([O-])c3cc(F)ccc31)CCCC2	i	i	i	1e-08	i	i
Cc1ccc(C)n1Cc1ccc(C(=O)O)cc1	i	i	i	u	1.1e-08M*	i
CCc1c(C)c(C#N)c2nc3ccccc3n2c1-n1nc(C)cc1C	i	i	i	5.9e-08	u	i
CC1CCCN(c2nc3ccccc3nc2C(C#N)C(=O)OC2CCCCC2)C1 (stereo unspecified)	u	i	i	1e-08	1.4e-08M*	i
COC(=O)/C=c1/sc2n(c1=O)CCN=2	i	i	i	1.8e-08	i	i
CN(C)c1ncc2nc(-c3cccs3)c(=O)n(CCC#N)c2n1	i	i	i	9.3e-09	3.7e-08M*	u
CC1(C)CC(=O)C2=C(C1)OC(N)=C(C#N)C21CCN(Cc2ccccc2)CC1	i	i	i	3.7e-08	3.2e-08M*	u
CCOc1cc(C2C(C#N)=C(N)OC(C)=C2C(C)=O)cc(Br)c1O (stereo unspecified)	i	i	i	2.5e-09	1.9e-07M*	1.2e-08M*
Cc1sc2nc(CSc3nc4ccccc4c(=O)n3CCCN3CCOCC3)[nH]c(=O)c2c1C	i	i	i	1e-09	3.4e-08M*	u
CCCCCCCCCCCCCCCCOC[C@@H](COCC(F)(F)F)OP(=O)(O)OCO	i	i	i	1.5e-08	u	i

High-throughput results (PubChem)
